In PubChem BioAssay AID1508623 (National Center for Advancing Translational Sciences (NCATS), 2021):
Among all 48,000 compounds or so, about 450 (0.94%) were called active. Entries that show only a call come without a potency. Inconclusive results (about 19%) are left out. The sample holds actives, similar compounds and a random draw of the others, so the mix is not that of the screen. Unmarked numbers belong to inactive results. Calls follow the shape of the dose curve; as a rule, active = well fitted inhibition curve with a large enough effect; inconclusive = small, poorly fitted or top-dose-only effect; inactive = no such curve, though single readings can be large or run the other way.

Test: Primary qHTS for Identification of Small Molecule Inhibitors of Huntingtin Promoter Activity; also: nearly all actives have a fitted effect of over 50% in size
Conditions: HEK293 HTT promoter firefly luciferase reporter (activity 0% = vehicle and -100% = no light), 24 h; series mostly up to 57.5 µM
Source text: Assay Provider: Russell L. Margolis M.D.
Department Neurology, Johns Hopkins University School of Medicine, Baltimore, MD
Huntington's Disease (HD) is a neurodegenerative disorder caused by a CAG repeat expansion in exon 1 of huntingtin (HTT). While there are currently no disease-modifying treatments for HD, recent efforts have focused on development of nucleotide-based therapeutics to lower HTT expression. As an alternative to siRNA or oligonucleotide methods, we hypothesized that suppression of HTT expression might be accomplished by small molecules that either (1) directly decrease HTT expression by suppressing HTT promoter activity or (2) indirectly decrease HTT expression by increasing the promoter activity of HTT-AS, the gene antisense to HTT that appears to inhibit expression of HTT.
We developed and employed a high throughput screen for modifiers of HTT and HTT-AS promoter activity using luminescent reporter HEK293 cells; of the 52,041 compounds tested, we identified 898 replicable hits. We used a rigorous stepwise approach to assess compound toxicity and the capacity of the compounds to specifically lower huntingtin protein in 5 different cell lines, including HEK293 cells, HD lymphoblastoid cells, mouse primary neurons, HD iPSCs differentiated into cortical-like neurons, and HD hESCs. We found no compounds which were able to lower huntingtin without lowering cell viability in all assays, though the potential efficacy of a few compounds at non-toxic doses could not be excluded.
SEQUENCE No. (1, 2, 3, etc.); […] (e.g., Cells, Incubation, Reagent, etc.); VALUE and DESCRIPTION.
1; Reagent; 4 uL; 2,500 Hek293 luciferase reporter cells per wells
3; Compound; 23 nL; Control inhibitor / compound library
5; Reagent; 2.5 uL; Firefly Luc reagent; Dual-Glo Luciferase Reporter Assay System (Promega)
6; Time; 10 min; room temperature incubation
7; Detection; Luminescence; FLuc
NOTES (numbers refer to sequence above)
1; High-throughput screening, measuring luminescence from a Hek293 luciferase reporter, was performed in 1,536 well white-walled tissue-culture treated plates. 2,500 cells were plated in 4 µL of Opti-MEM per well using a Multidrop Combi Reagent Dispenser (ThermoFisher).
2; Assay plates were cultured for 24 hours.
3; Control inhibitor (PTC124; final concentration of 50 uM) and compound library (at final concentrations of 460 nM - 57.5 uM) were added to the assay plate using the Kalypsis Pintool Robotic System equipped with 1536 pinheads.
4; Cells were then incubated for 24 hours at 37 degrees C prior to luminescence measurements.
5; In all cases, luminescence was measured using the Dual-Glo Luciferase Reporter Assay System (Promega) following the manufacturer's instructions.
6; Room temperature incubation.
7; Luminescence signal was obtained using the PerkinElmer ViewLux plate reader. Results were normalized to vehicle control (0% activity) and zero RLU (-100% activity).
Potency is read from the fitted curve at half-maximal effect.

| Structure (SMILES) | Potency | activity change, negative = inhibition |
| --- | --- | --- |
| COc1ccc(NC(=O)c2ccc3oc(=O)c(S(=O)(=O)c4ccc(F)cc4)cc3c2)c(OC)c1 | 11.2 µM (active) |  |
| CC(=O)c1sc(N2C(=O)c3oc4ccccc4c(=O)c3C2c2ccc(C)cc2)nc1C (configuration not stated) |  | -13.5% [at 11.5 µM] |
| CCCCN(CC)CCCNC(=O)c1nn(C)c2c1CS(=O)(=O)c1ccccc1-2 | inactive |  |
| CCn1cc(C(=O)NCCc2ccccc2)c(=O)c2cc(S(=O)(=O)N3CCCCCC3)ccc21 | inactive |  |
| CCc1ccc(NC(=O)N2CCN(C(=O)c3nsc4ccccc34)CC2)cc1 | inactive |  |
| CCc1nn(CC(=O)N2CCN(c3cccc(C(F)(F)F)c3)CC2)c(=O)c2cc3occc3n12 | inactive |  |
| Cn1c(=O)c2c(SCC(=O)N3CCc4ccccc43)nc(-c3ccc(Cl)cc3)nc2n(C)c1=O | inactive |  |
| COc1cc(C(=O)NCC(c2ccc(Cl)cc2)N2CCOCC2)cc(OC)c1OC (configuration not stated) | inactive |  |
| COC(=O)c1ccccc1NC(=O)c1cnn(-c2ccc(F)cc2)c1-n1cccc1 | inactive |  |
| Cc1ccc(CCNC(=O)Cn2c(-c3cccs3)cc3cc(F)ccc32)cc1 | inactive |  |
| O=C(Cn1c(-c2cccs2)cc2ccccc21)NCCc1ccc(Cl)cc1 | inactive |  |
| COc1ccccc1Cc1nc2ccccc2nc1SCC(=O)N1CCCc2ccccc21 | inactive |  |
| Cc1ccc(NC(=O)CSc2nc3c([nH]c4ccccc43)c(=O)n2-c2ccccc2)c(C)c1 | inactive |  |
| CC(=O)c1ccc(NC(=O)C2CCN(S(=O)(=O)c3c(C)noc3/C=C/c3ccc(C)cc3)CC2)cc1 | inactive |  |
| CC(=O)Nc1cccc(NC(=O)CSc2cn(CC(=O)N3CCCC3)c3ccccc23)c1 | inactive |  |
| CCc1cccc(NC(=O)CN(C)S(=O)(=O)c2ccc3[nH]c4c(c3c2)CCCC4)c1 | inactive |  |
| COC(=O)c1scc(-c2ccc(C)cc2)c1S(=O)(=O)Nc1cc(Cl)c(OC)cc1OC | inactive |  |
| O=C(c1cccc(Cl)c1)N1CCN(CCc2ccncc2)CC1 | inactive |  |
| Cc1oc2ncnc(N3CCOCC3)c2c1C(=O)NCCc1ccccc1 | inactive |  |
| CCOc1ccc(C(NC(=O)c2cc(OC)c(OC)c(OC)c2)c2cc(Cl)c3cccnc3c2O)cc1 (configuration not stated) | 3.55 µM (active) |  |
| CC(=O)N1CCCc2cc(S(=O)(=O)Nc3ccc(Cl)cc3F)ccc21 | inactive |  |
| O=C(O)c1ccc(Cn2c(SCc3ccc(F)cc3)nc3ccncc32)cc1 | inactive |  |
| Cc1ccccc1-c1nc(CS(=O)(=O)CC(=O)NC(C)c2ccccc2)c(C)o1 (configuration not stated) | inactive |  |

| Structure (SMILES) | Potency | activity change, negative = inhibition |
| --- | --- | --- |
| CCCCC(=O)OC1=CN(Cc2ccccc2)S(=O)(=O)c2ccccc21 | inactive |  |
| CCOC(=O)c1ccc(NC(=O)c2csc3c2CCCCC3)cc1 | inactive |  |
| CC1CN(C(=O)N2CCC(C(=O)NCc3ccco3)CC2)c2cc(Cl)ccc2O1 (configuration not stated) | inactive |  |
| O=C(/C=C/c1ccccc1)N1CCN(Cc2cc(=O)n3nc(-c4ccccc4F)sc3n2)CC1 | inactive |  |
| COc1cccc(C(=O)c2sc3nc(-c4ccccc4)cc(C(F)(F)F)c3c2N)c1 | inactive |  |
| CCOC(=O)c1cccc(NS(=O)(=O)c2cc(-c3cnc(C)o3)ccc2OC)c1 | inactive |  |
| COc1ccc(Cn2ccn(Cc3cccc(OC)c3)c(=O)c2=O)cc1 | inactive |  |
| COc1ccc(NC(=O)c2ccco2)cc1NC(=O)COc1ccc(C)c(C)c1 | inactive |  |
| Cc1ccc(Cl)cc1N(C)C(=O)Cn1nc(Cc2cccnc2)c2ccccc2c1=O | inactive |  |
| COCCCNC(=O)CN1C(=O)CSc2ccc(S(=O)(=O)N3CCOCC3)cc21 | inactive |  |
| Cc1cccc(CSc2nc3ccncc3n2Cc2ccc(C(=O)O)cc2)c1 | inactive |  |
| COc1ccc(Br)cc1C1CC(=O)Nc2c1c(C)nn2-c1nc(C)cc(C)n1 (configuration not stated) | inactive |  |
| CN1C(=O)C[C@H](C(=O)N[C@@H](Cc2cnc[nH]2)C(=O)N2CCC[C@@H]2C(N)=O)NC1=O | inactive |  |
| COc1cccc(-n2c(=O)c3c(C)c(C(=O)N(C)C)sc3n(Cc3cccc(C)c3)c2=O)c1 | inactive |  |
| CCOc1ccc(S(=O)(=O)c2cn(Cc3ccc(OC)cc3)c3ccc(F)cc3c2=O)cc1 | inactive |  |
| COc1ccc2c(c1)C=C(C(=O)NCc1cc(Br)ccc1OC)CO2 | inactive |  |
| CCOc1ccc(NC(=O)C(CC(C)C)N2Cc3ccccc3C2=O)cc1 (configuration not stated) | inactive |  |
| CCCCCn1c(=O)[nH]c2cc(C(=O)Nc3cc(C)cc(C)c3)ccc2c1=O | inactive |  |
| Cc1ccc(Oc2c(C(F)(F)F)oc3c(CN4CCCCC4)c(O)ccc3c2=O)cc1 | inactive |  |
| CCN(CCCNC(=O)c1cc2c(=O)n(CC)c3ccccc3c2s1)Cc1ccccc1 | inactive |  |
| CC(C)c1ccc(NC(=O)C2CCN(c3nc(-c4ccc(C(C)C)cc4)no3)CC2)cc1 | 0.0891 µM (active) |  |
| CSc1nc(-c2ccc(F)cc2)nc2c1Cc1c(CO)cnc(C)c1O2 | inactive |  |
| CCOC(=O)c1ccc(NC(=O)C2CC(=O)N(c3ccc(C(C)C)cc3)C2)cc1 (configuration not stated) | inactive |  |

| Structure (SMILES) | Potency | activity change, negative = inhibition |
| --- | --- | --- |
| COc1ccc(CCNC(=O)c2ccc(CSCc3ccc(C)cc3)o2)cc1OC | 25.1 µM (active) |  |
| Cc1cccc(N2CCN(C(=O)c3ccc(Nc4nc5ccccc5n5nnnc45)cc3)CC2)c1C | inactive |  |
| O=C(Nc1cccc(-c2nc3ccccc3o2)c1)c1cccc(Br)c1 | inactive |  |
| Cc1ccc2nc(COc3cccc(NC(=O)c4cccc(Cl)c4)c3)cc(=O)n2c1 | inactive |  |
| CCOc1ccc(NC(=O)C2CCN(S(=O)(=O)c3cc(-c4noc(C)n4)ccc3C)CC2)cc1 | inactive |  |
| COc1cccc(-c2n[nH]c3c2C(c2cccc(O)c2)N(C)C3=O)c1 (configuration not stated) | inactive |  |
| Cc1ccc(-c2nn(CCC(=O)Nc3ccc(OC(F)(F)F)cc3)c(=O)c3ccccc23)cc1 | inactive |  |
| COc1cccc(Cn2c(SCc3ccc(C(=O)N4CCCCC4)cc3)nc3ccncc32)c1 | 12.6 µM (active) |  |
| CCOC(=O)c1c(C)oc2nc(C)nc(Nc3ccc(CC)cc3)c12 | inactive |  |
| Cc1cccc(N2CCN(C(=O)c3oc(=O)c4ccccc4c3-c3ccccc3)CC2)c1C | inactive |  |
| Cc1cccc(N2CCN(C(=O)COCc3cc(-c4ccc5c(c4)OCO5)on3)CC2)c1C | inactive |  |
| CCc1nn(CCCC(=O)NC(C)c2ccccc2)c(=O)c2cc3occc3n12 (configuration not stated) | inactive |  |
| Cc1c(C(=O)Nc2cccc(Cl)c2)oc2ccc(S(=O)(=O)N3CCOCC3)cc12 | inactive |  |
| Cc1cc(C)cc(NC(=O)CSc2oc(-c3ccccc3)nc2S(=O)(=O)c2ccc(Cl)cc2)c1 | inactive |  |
| Cc1ccc(-c2noc(CSc3nnc(-c4ccc(Cl)cc4)n3C)n2)cc1 | inactive |  |
| COc1ccc(-c2cc(-c3nc(-c4cc(OC)c(OC)c(OC)c4)no3)[nH]n2)c(OC)c1 | inactive |  |
| CCOc1ccccc1N(CC)C(=O)Nc1cn(C)c(=O)c2ccccc12 | inactive |  |
| Cc1ccc2c(=O)c(C(=O)c3ccc(Cl)cc3)cn(CC(=O)NC3CCCCC3)c2n1 | inactive |  |
| Cc1cc(-c2ccc(C)c(S(=O)(=O)N3c4ccccc4CC3C)c2)on1 (configuration not stated) | 14.1 µM (active) |  |
| COC(=O)c1sccc1S(=O)(=O)N(CC(=O)Nc1ccc(C)c(F)c1)c1ccc(C)c(C)c1 | inactive |  |
| Cc1c(NC(=O)Nc2ccc(F)c(Cl)c2)c(=O)n(-c2ccccc2)n1C | inactive |  |
| O=C(Cn1c(=O)nc(-c2ccccc2)c2cc(Cl)ccc21)NCc1ccc(Cl)cc1 | inactive |  |
| COc1ccccc1CNC(=O)C(=O)NCC(c1cccs1)S(=O)(=O)c1cccs1 (configuration not stated) | inactive |  |

| Structure (SMILES) | Potency | activity change, negative = inhibition |
| --- | --- | --- |
| Cc1oc(-c2ccccc2F)nc1CN1CCC(C(=O)NCCc2ccc(Cl)cc2)CC1 | inactive |  |
| COc1ccc(C(=O)NCC(c2ccc(N(C)C)cc2)N2CCc3ccccc32)c(OC)c1 (configuration not stated) | inactive |  |
| CCOC(=O)C1CCN(C(c2ccc(F)cc2)c2sc3nc(-c4ccco4)nn3c2O)CC1 (configuration not stated) | inactive |  |
| COc1ccc(-c2cc(NCc3ccc(F)cc3)n3cnnc3n2)cc1 | inactive |  |
| Cc1cc(C)c(/C=C/c2onc(C)c2S(=O)(=O)N2CCC(C(=O)Nc3ccc(Cl)cc3C)CC2)c(C)c1 | inactive |  |
| CCCOc1cccc(C(=O)Nc2cccc(NC(=O)c3ccc(C(C)(C)C)cc3)c2)c1 | inactive |  |
| CC(=O)c1cccc(Nc2ccc3cc(S(=O)(=O)N4CCC(C)CC4)ccc3n2)c1 | inactive |  |
| CCOc1ccc2nc(N3CCCC(C(=O)Nc4cc(C)ccc4C)C3)sc2c1 (configuration not stated) | inactive |  |
| COc1ccc(OC)c2sc(N3CCN(C(=O)C4COc5ccccc5O4)CC3)nc12 (configuration not stated) | inactive |  |
| COc1c(Cl)cc(Cl)cc1C(=O)Nc1cccc2cccnc12 | inactive |  |
| CCCCNC(=O)CSc1nc2cc3c(cc2c(=O)n1CCCCCC(=O)NCc1ccc2c(c1)OCO2)OCO3 | inactive |  |
| COc1cc(NS(=O)(=O)c2cccs2)cc(OC)c1 | inactive |  |
| COC(=O)c1cc(NC(=O)c2sc3ccccc3c2Cl)cc(C(=O)OC)c1 | inactive |  |
| Cc1ccc(NC(=O)c2oc3ccc(S(=O)(=O)N4CCCCC4)cc3c2C)cc1Cl | inactive |  |
| COc1cccc(NC(=O)Cn2c(=O)cc(C)c3c(C)nn(-c4cccc(F)c4)c32)c1 | inactive |  |
| Cc1ccc(NC(=O)C2CCN(S(=O)(=O)c3cc(-c4noc(C)n4)ccc3C)CC2)c(C)c1 | 11.2 µM (active) |  |
| COc1ccc(-c2noc(CSc3nc(C)cc(=O)[nH]3)n2)cc1OC | inactive |  |
| CCN(CC)S(=O)(=O)c1ccc2c(c1)N(CC(=O)NCC(C)c1ccccc1)C(=O)CO2 (configuration not stated) | inactive |  |
| CCCNC(=O)c1ccc2c(c1)ncn2-c1ccc(C)cc1C | inactive |  |
| COc1ccc(OC)c(-n2nnc3c(sc4nc(C)c(Br)c(C)c43)c2=O)c1 | inactive |  |
| CCN(CC)c1ccc(NC(=O)CN2CCN(CC(=O)Nc3ccc(Cl)cc3)CC2)cc1 | inactive |  |
| Cn1c(=O)n(Cc2c(F)cccc2Cl)c(=O)c2c1nc1n2CCN1c1ccc(F)cc1 | inactive |  |
| CC(C)(C)OC(=O)N1CCC(c2c(C(=O)NCc3ccccn3)cnn2-c2ccc(F)cc2)CC1 | inactive |  |
